# Data taken from PubChem BioAssay (Tox21).
# Records with an inconclusive call do not appear. Activity calls are given as the source filed them. Calls come from the whole dose curve.
# Molecular target: Beta-2 adrenergic receptor (Homo sapiens) (UniProt P07550)
# Experiment: Adrenergic beta2 receptor (ADRB2) small molecule antagonists, cell-based qHTS assay (AID 1963592); note: nearly all actives have a fitted effect of over 50% in size
# Details: CHO-ADRB2 cells, isoproterenol-stimulated cAMP HTRF ratio, 0.5 h; series mostly up to 92.4 µM; activity change, negative = inhibition: at the top concentration
# Text: U.S. Tox21 Program National Center for Advancing Translational Sciences [NCATS] Division of Preclinical Innovation [DPI] U.S. Environmental Protection Agency [EPA] National Institutes of Environmental Health Sciences [NIEHS] National Toxicology Program [NTP] U.S. Food and Drug Administration [FDA] Tox21 Assay Overview: Beta adrenergic receptors (Beta-ARs) belong to the G-protein coupled receptor (GPCR) superfamily, includes three subtypes - beta1, beta2, and beta3. Beta1-AR is the predominant receptor subtype expressed in the heart, and beta2-AR is expressed in the kidney, lung, blood vessel and in the heart, and beta3 is found in the adipocytes. Beta1 and 2 ARs couple to Gs protein and elevate cyclic adenosine mono phosphate (cAMP), which activates protein kinase A and leads to the downstream signaling responsible for the physiological actions. Beta-AR agonists or antagonists are the most prescribed therapeutic agents for heart failure and asthma, and these were one of the first target receptors for the rational drug design. Tox21 10K compound library was screened using the cAMP-Gs dynamic assay (Cisbio Bioassays, Shelton, CT) to identify agonists/antagonists of the Gs-coupled human adrenergic, beta2 receptor (ADRB2) in the CHO-ADRB2 cell line (Codex BioSolutions, Inc. Gaithersburg, MD), which stably over-expresses ADRB2. The principle of cAMP-Gs dynamic assay is based on HTRF technology, which facilitates the fluorescence resonance energy transfer (FRET) between donor Europium cryptate and acceptor d2-labeled cAMP. The cAMP generated within cells competes with the red acceptor, d2-labled cAMP, for binding to the monoclonal anti-cAMP-cryptate (Europium donor). An increase in intracellular cAMP leads to the disruption of FRET signal, and the signal is inversely proportional to the cAMP concentration. Propranolol HCl (Sigma-Aldrich, St. Louis, MO) was used as a positive control in the screening.
# Tox21 Assay Protocol Summary: CHO-ADRB2 cells were dispensed at 1,000/well in 4uL assay medium into white/solid 1536-well plates (Greiner Bio-One North America Inc., Monroe, NC) using a Multidrop Combi dispenser (ThermoFisher Scientific, Waltham, MA). The assay plates were incubated at 37C and 5% CO2 for an overnight (18-20hr). Then positive control and test compounds dissolved in DMSO were transferred to the assay plates at 23nL using a Pintool station (Wako, San Diego, CA). Following the compound and positive control transfer, 1uL agonist-stimulation mix containing 1nM Isoproterenol HCl, 100uM IBMX and 25uM Ro-20-1724 was added to each well of the assay plates using BioRAPTR Flying Reagent Dispenser (FRD, Beckman Coulter, Brea, CA). The assay plates were incubated at room temperature for 0.5hr. Then 2.5ul each d2-labled cAMP and anti-cAMP-cryptate solutions were added separately to each well of the assay plates using an FRD and the assay plates were incubated at room temperature for 1hr. The fluorescence signal was measured at two different wavelengths (665nm and 615nm) using an Envision plate reader (Perkin Elmer, Shelton, CT). Data were expressed as the ratio of 665 nm/615 nm.
# % is set by controls: 0 for no effect and ±100 for the full control effect; potency is the fitted concentration of half-maximal effect.
# Sequence of Beta-2 adrenergic receptor (Homo sapiens) (P07550 whole entry, looked up): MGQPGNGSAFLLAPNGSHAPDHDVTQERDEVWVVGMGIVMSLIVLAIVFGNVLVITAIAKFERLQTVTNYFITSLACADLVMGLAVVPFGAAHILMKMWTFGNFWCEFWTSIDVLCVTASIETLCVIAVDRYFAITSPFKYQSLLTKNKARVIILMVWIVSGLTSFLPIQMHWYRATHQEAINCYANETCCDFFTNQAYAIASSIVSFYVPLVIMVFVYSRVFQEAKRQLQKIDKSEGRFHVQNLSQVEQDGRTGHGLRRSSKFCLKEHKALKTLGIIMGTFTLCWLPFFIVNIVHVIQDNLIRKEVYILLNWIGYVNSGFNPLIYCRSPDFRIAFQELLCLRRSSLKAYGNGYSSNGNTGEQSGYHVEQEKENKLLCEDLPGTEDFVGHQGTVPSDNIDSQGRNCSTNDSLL
SMILES,"activity change, negative = inhibition",Potency
CCN(CC)C(=O)Cl,-1.09% (inactive),–
C[N+](C)=CCl,-10.7% (inactive),–
Oc1c(I)cc(I)cc1I,3.7% (inactive),–
Cc1c(COC(=O)[C@@H]2[C@H](/C=C(\Cl)C(F)(F)F)C2(C)C)cccc1-c1ccccc1,–,inactive
CC(C)CP(=S)(S)CC(C)C,-0.796% (inactive),–
COC(=O)C(c1ccccc1)C1CCCCN1 (stereo not given),-4.68% (inactive),–
[O-][Br+2]([O-])O,-1.11% [at 42.5 µM] (inactive),–
Cc1cc(Cl)ccc1O[C@H](C)C(=O)O,1.21% (inactive),–
CCc1ccc(C2CCNCC2)cc1,-16.1% [at 42.5 µM] (inactive),–
CC(C)(C)OO,1.31% (inactive),–
CCSCc1ccccc1OC(=O)NC,6.19% (inactive),–
COc1ccc(C=O)cc1O,-4.63% (inactive),–
Cc1cccc(OP(=O)(Oc2cccc(C)c2)Oc2cccc(C)c2)c1,0.775% (inactive),–
O=[N+]([O-])C(Br)Br,-3.37% (inactive),–
O=C(O)CBr,-8.89% (inactive),–
N[C@@H]1C[C@H]1c1ccccc1,-14% [at 42.5 µM] (inactive),–
CCNc1nc(Cl)nc(NC(C)(C)C)n1,-1.17% (inactive),–
OCCCBr,-0.685% (inactive),–
CCOC(=O)CBr,-3.01% (inactive),–
COP(=O)(OC)O/C(=C/Cl)c1cc(Cl)c(Cl)cc1Cl,-6.02% (inactive),–

SMILES,"activity change, negative = inhibition",Potency
Cc1c([N+](=O)[O-])c(C)c([N+](=O)[O-])c(C(C)(C)C)c1[N+](=O)[O-],9.52% (inactive),–
Cc1nnc2n1-c1sc(CCC(=O)N3CCOCC3)cc1C(c1ccccc1Cl)=NC2,–,29.8 µM (active)
CNP(=O)(OC)Oc1ccc(C(C)(C)C)cc1Cl (stereo not given),-19.8% (inactive),–
ClC(Cl)Br,-10.1% (inactive),–
CS/C(C)=N/OC(=O)N(C)SN(C)C(=O)O/N=C(\C)SC,-2.62% (inactive),–
COP(=S)(OC)Oc1ccc([N+](=O)[O-])cc1Cl,-4.61% (inactive),–
CN1C(=O)[C@@H](NC(=O)c2cc3ccccc3[nH]2)N=C(c2ccccc2)c2ccccc21,-12.6% [at 42.5 µM] (inactive),–
O=c1[nH]oc2c1CCNC2,2.57% [at 42.5 µM] (inactive),–
O=C1CC[C@@]2(O)[C@H]3Cc4ccc(O)c5c4[C@@]2(CCN3CC2CC2)[C@H]1O5,0.917% [at 42.5 µM] (inactive),–
CC(=O)NC1CCSC1=O (stereo not given),0.692% [at 42.5 µM] (inactive),–
CC(=O)[O-].[Tl+],2.94% (inactive),–
Clc1ccc(-c2ccc(Cl)c(Cl)c2Cl)c(Cl)c1Cl,18.2% (inactive),–
CC(C)N(C(=O)SC/C(Cl)=C/Cl)C(C)C,0.189% (inactive),–
O=C(O)[C@H](O)[C@@H](O)C(=O)O,1.13% (inactive),–
CCOP(=S)(Oc1ccc([N+](=O)[O-])cc1)c1ccccc1 (stereo not given),1.63% (inactive),–
O=[N+]([O-])c1ccc(Cl)c(Cl)c1Cl,1.42% (inactive),–
CN1CCc2cc3c(cc2C1O)OCO3 (stereo not given),-2.61% (inactive),–
O=[N+]([O-])[O-].[Tl+],0.694% (inactive),–
CO/C=C(/C(=O)OC)c1ccccc1COc1cccc(C(F)(F)F)n1,6.57% (inactive),–
O=C(N/N=C/c1ccc([N+](=O)[O-])o1)c1cc([N+](=O)[O-])cc([N+](=O)[O-])c1O,0.0342% [at 42.5 µM] (inactive),–
